Bioassay records deposited in PubChem BioAssay by National Center for Advancing Translational Sciences (NCATS).
An excerpt weighted towards active compounds, which were near 3.2% of everything screened.
GLP-1R inv ag: acts as inverse agonist at human GLP-1 receptor. HEK293 GLP-1R CRE-luciferase, luminescence, 24 h; GLP-1R form is constitutively active. Potency, µM (titrated, usually from 38.3 µM), inactives show at the top dose activity change, negative = inhibition, actives largely listed as inhibitors. 410,000 compounds, 1.6% hits. AID 624417; further: on the % scale 0 is the no-effect control and ±100 the full control effect; nearly all actives have a fitted effect of over 55% in size
Target sequence (P43220 whole entry, looked up): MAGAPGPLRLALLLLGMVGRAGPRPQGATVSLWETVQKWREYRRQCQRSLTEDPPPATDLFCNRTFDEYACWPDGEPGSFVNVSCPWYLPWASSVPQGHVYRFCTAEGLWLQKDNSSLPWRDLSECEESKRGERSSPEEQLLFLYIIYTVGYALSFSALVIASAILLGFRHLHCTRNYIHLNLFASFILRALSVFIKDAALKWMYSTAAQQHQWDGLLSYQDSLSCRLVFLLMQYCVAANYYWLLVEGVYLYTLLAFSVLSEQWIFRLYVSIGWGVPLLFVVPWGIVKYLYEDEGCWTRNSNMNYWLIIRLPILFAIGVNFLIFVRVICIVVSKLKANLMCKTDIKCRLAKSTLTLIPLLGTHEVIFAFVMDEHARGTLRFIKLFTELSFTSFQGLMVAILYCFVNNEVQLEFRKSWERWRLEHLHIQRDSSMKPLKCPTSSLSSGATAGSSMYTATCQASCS
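GLP-1R inverse agonism mode: basal reporter luminescence in engineered HEK293 cells measured after one day of compound exposure at 37 deg C, with a 12 min room-temperature detection step.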
ClpP mod: qHTS Assay for Activators of ClpP; 340,000 compounds, 1.9% hits; Potency, µM (top dose mostly 57.5 µM), without a hit: top-dose activity change, negative = active; purified B. subtilis ClpP, FRET peptide cleavage, 20 min; active means well fitted falling curve with a large enough effect; inconclusive means small, poorly fitted or top-dose-only effect; inactive means no such curve, though single readings can be large or run the other way; further: the source files actives as falling curves though it sought activators and does not explain the sign; nearly all actives have a fitted effect of over 65% in size
Target sequence (P80244 whole entry, looked up): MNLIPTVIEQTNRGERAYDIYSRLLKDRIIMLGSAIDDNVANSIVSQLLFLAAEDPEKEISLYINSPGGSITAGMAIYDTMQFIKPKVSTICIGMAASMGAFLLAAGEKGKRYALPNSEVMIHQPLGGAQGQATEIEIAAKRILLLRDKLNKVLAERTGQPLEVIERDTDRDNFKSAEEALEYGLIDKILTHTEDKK
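ClpP 10 microg/mL final, pH 8 Tris/KCl buffer with BSA, glycerol, Tween-20; compound pinned in; FRET-FV substrate; RT 20 min; Ex320/Em430; ΔFRET vs ADEP 5.8 microM, DMSO, no enzyme.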
HEK293 tox: cytotoxicity counter-screen for GLP-1 receptor inverse agonists; HEK293 cAMP-luciferase reporter cells, luminescence, 24 h; Potency, µM (series often up to 38.3 µM), without a hit: at the top dose activity change, negative = inhibition, hits mostly inhibitors; 410,000 compounds, 0.13% hits; AID 624418;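 further: loss of luciferase light is scored as toxicity; on the % scale 0 is the no-effect control and ±100 the full control effect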
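MLSMR compounds, 24 hr on cells at 37 deg C/5% CO2; luminescence after luciferase reagent (12 min RT). Inhibition counted as the undesired cytotoxic outcome.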
GLP1R ag: GLP-1 receptor (human) agonism; P43220; HEK293 GLP-1R CRE-luciferase, luminescence, 4-6 h; cells express a hypersensitive GLP-1R form; Potency, µM (series often up to 45.6 µM), without a hit: at the top dose activation, usual class: activators; 380,000 compounds, 0.007% hits; AID 624172; further: % of control where 0% means no effect
* marks the source's active call; other numbers are inactive results; i = inactive; ? = inconclusive; . = not tested or not shown; ! = not confirmed by another sample. Unless noted, the call rests on the fitted dose curve; in most records, active means well fitted curve in the direction sought with a large enough effect; inconclusive means small, poorly fitted or top-dose-only effect, or another doubt; inactive means no such curve, though single readings can be large; an effect the other way counts as inactive or inconclusive. Potency means the concentration at half of the fitted maximal effect.

SMILES | GLP-1R inv ag | ClpP mod | HEK293 tox | GLP1R ag
CCn1c(SCC(=O)c2ccccc2)nnc1-c1cccc(Cl)c1 | -9.6% | -1.4% | -13.9% | 0.1%
COc1cccc(/C=C2\SC(=S)N(CCCC(=O)N3CCCC3)C2=O)c1 | 5.01µM* | 0.0% | ? | -4.6%
Cc1ccc(S(=O)(=O)c2cn(C)c3cc(N4CCOCC4)c(F)cc3c2=O)cc1 | 11.0% | -22.7% | -13.1% | 3.6%
CC(C)C1=NN(C(=O)c2ccccc2)C(O)(C(C)(C)C)C1 (stereo not drawn) | 12.6µM* | ? | ? | -14.2%
COc1ccc(CC(=O)Nc2ccc(-c3cn4ccc(C)cc4n3)cc2)cc1 | -20.3% | 15.8µM* | -9.8% | 5.7%
O=C(COc1cccc2ccccc12)NNC(=O)c1cccs1 | -7.8% | 17.8µM* | 6.5% | -1.1%
Oc1ccc(Cl)cc1C1C=C(c2ccc3c(c2)OCO3)NC(c2ccc(C(F)(F)F)cc2)N1 (stereo not drawn) | . | 0.8% | . | .
Cn1cc(S(=O)(=O)c2ccccc2)c(=O)c2cc(F)c(N3CCOCC3)cc21 | 28.5% | 28.2µM* | -1.8% | 7.8%
COC(=O)c1sccc1S(=O)(=O)N(CC(=O)Nc1cccc(C)c1C)c1ccc(C)c(C)c1 | 11.2µM* | 1.1% | -16.6% | .
Cc1ccc(C)c(NC(=O)c2ccc3c(c2)CCCN3S(C)(=O)=O)c1 | 14.0% | 0.8% | -1.4% | .
CCCCn1c(CNC(=O)C23CC4CC(CC(C4)C2)C3)nnc1SCC(=O)Nc1nnc(C)s1 | 10.4% | 0.8% | -15.4% | -2.8%
CC1(C)CC2CC(C)(CN2S(=O)(=O)c2ccc(C(=O)Nc3ccc(S(=O)(=O)N4CCOCC4)cc3)cc2)C1 (stereo not drawn) | 11.2µM* | . | 10.9% | 0.6%
COc1cccc(Nc2nc(-c3ccc4c(c3)OCCO4)cs2)c1 | ? | -1.9% | 19.2% | -3.1%
COc1cc2c(=O)n(Cc3ccccc3)c(=O)n(CC(=O)NCC3CCCO3)c2cc1OC (stereo not drawn) | -7.3% | ? | -16.6% | 0.2%
CCOC(=O)[C@]12CCC=C1N(Cc1ccc(Cl)cc1Cl)C(=O)[C@H](CC(=O)NCc1cccc(C(F)(F)F)c1)C2 | 11.2µM* | -1.8% | -3.5% | -0.7%
O=C(O)CCn1cc(/C=C2\SC(=S)NC2=O)c(-c2ccccc2)n1 | 0.4% | . | ? | -2.4%
COc1ccc(NC(=O)C2Cc3c(-c4cccc(NC(C)=O)c4)ccnc3O2)cc1 (stereo not drawn) | ? | -5.7% | -20.6% | 12.2%
NC(=O)NOCc1ncc(C(F)(F)F)cc1Cl | 15.2% | 28.2µM* | -8.4% | 0.0%
CSc1nc2sc3c(c2c(=O)n1-c1ccc(C)c(Cl)c1)CCN(C(C)=O)C3 | 5.8% | -21.7% | -2.2% | .
CCS(=O)(=O)N1CCc2cc(C(=O)NCc3ccccc3)ccc21 | -13.8% | 1.3% | -15.6% | .
Nc1c(N=Nc2ccc([N+](=O)[O-])cc2)c(S(=O)(=O)O)cc2cc(S(=O)(=O)O)c(/C=C/c3ccccc3)c(O)c12 | . | 1.9% | . | .
COc1ccc(OCCn2c(C(C)Oc3ccccc3)nc3ccccc32)cc1 (stereo not drawn) | ? | 0.0% | 16.6% | .
OC(c1ccccc1)C(NCCNCc1ccccc1)c1ccccc1 (stereo not drawn) | 7.94µM* | . | -1.7% | 11.0%
CCn1c2ccccc2c2nnc(N3CCN(c4ccc(F)cc4)CC3)nc21 | 6.1% | -1.1% | 13.7% | .
CCCCOC(=O)c1ccc(NC(=O)CSc2nc3c(c(=O)[nH]2)CCCC3)cc1 | -23.7% | -0.3% | 2.0% | .
SMILES | GLP-1R inv ag | ClpP mod | HEK293 tox | GLP1R ag
CC1CCCCN1CCCNC(=O)c1cc(Sc2cccc(Cl)c2)nc2ccccc12 (stereo not drawn) | -9.1% | -3.4% | -12.0% | .
COc1cc(OC)c(OC)cc1/C=N/NC(=O)CC1C(=O)NN=C1C (stereo not drawn) | 17.5% | 28.2µM* | 4.0% | -6.2%
CCN1CCN(S(=O)(=O)c2ccc(Cl)c(C(=O)NC(C)c3ccccc3Cl)c2)CC1 (stereo not drawn) | -18.5% | 35.5µM* | -1.3% | 3.8%
CN[C@H](CC(C)C)C(=O)N[C@H]1C(=O)N[C@@H](CC(N)=O)C(=O)N[C@H]2C(=O)N[C@H]3C(=O)N[C@H](C(=O)N[C@H](C(=O)O)c4cc(O)cc(O)c4-c4cc3ccc4O)[C@H](O)c3ccc(c(Cl)c3)Oc3cc2cc(c3O[C@@H]2OC(CO)[C@@H](O)[C@H](O)[C@H]2O[C@H]2C[C@](C)(N)[C@H](O)[C@H](C)O2)Oc2ccc(cc2Cl)[C@H]1O (stereo partly drawn) | . | . | . | -3.8%
Cc1cccc(Cn2cc(C(=O)Nc3ccc(F)c(C(F)(F)F)c3)ccc2=O)c1 | 10µM* | -1.3% | -10.3% | .
COCCNC(=O)c1ccc2c(=O)n(CCOC)c(=O)[nH]c2c1 | 8.0% | 25.1µM* | -1.5% | -13.1%
COc1ccc(N2CCN(c3oc(COc4ccc(Cl)cc4)nc3C#N)CC2)cc1 | ? | -4.4% | 0.5% | -5.8%
Cc1nn(Cc2ccc(Cl)c(Cl)c2)c(C)c1NC(=O)c1cn(-c2ccccc2)nc1-c1ccccc1 | 10µM* | -1.5% | -18.3% | -0.7%
O=C(Cc1ccccc1)NNc1ccc2ccccc2c1 | 0.562µM* | -27.1% | -15.4% | -0.9%
COC(=O)CSc1nc2c(c(-c3ccco3)c1C#N)CCCC2 | -29.4% | -13.0% | 1.2% | 0.1%
N#Cc1c(N)nc2c3c(sc(=N)c2c1N)NC(=O)CC3c1ccccc1 (stereo not drawn) | 40.7% | -16.6% | 3.8% | 25.8%
N#Cc1nc(COc2ccc(Cl)cc2)oc1N1CCN(Cc2ccccc2)CC1 | ? | 28.2µM* | -12.3% | -2.1%
COc1ccc(NC(=O)CN2C(=O)C3(SCC(=O)N3c3ccccc3)c3ccccc32)cc1Cl (stereo not drawn) | 1.6% | -2.2% | 5.1% | -2.0%
O=C(Cn1ccc2ccccc2c1=O)NCCC(=O)Nc1cccc(Cl)c1 | -18.0% | 17.8µM* | 3.0% | -1.6%
Cc1ccc(-n2c(=O)c3c4c(sc3n(Cc3cc(=O)n5ccccc5n3)c2=O)CCC4)cc1C | -5.9% | 28.2µM*! | -11.9% | 0.0%
CCOC(=O)CSc1ccc(-c2nc3ccccc3[nH]2)cn1 | 0.5% | 31.6µM* | 27.9% | -2.2%
COc1ccc(/C=N\NC(=O)c2ccccc2Br)cc1COc1ccc(F)cc1 | 21.0% | -16.2% | 13.9% | -3.0%
O=C(CSCc1ccc(F)cc1)N1CCc2c([nH]c3ccccc23)C1c1ccc(F)cc1 (stereo not drawn) | 4.47µM* | -3.9% | -5.1% | .
COC(=O)C1=CN(Cc2ccc(F)cc2)C=C(C(=O)OC)C1c1cc(OC)c(OC)c(OC)c1 | 9.3% | 3.5% | 39.0% | 6.1%
O=S1(=O)N(Cc2ccccc2F)CCCN1Cc1c(F)cccc1Cl | ? | 31.6µM* | 5.8% | 15.5%
